Inconclusive results are not listed. A number with no mark means an inactive call. Calls of active or inactive are those of the source. Calls come from the whole dose curve; as a rule, active = well fitted curve in the direction sought with a large enough effect in the signal ratio in the repeat runs (not every such curve was filed as active); inconclusive = weak or mixed curves, or a change in a side signal; inactive = no such curve, though single readings can be large or run the other way; the % refers to the signal ratio.
Test: qHTS assay to identify small molecule agonists of the NFkB signaling pathway (AID 1159509)
Settings: NFkB-bla ME-180 cells, beta-lactamase FRET ratio, 5 h; series mostly up to 61 µM
Description: National Center for Advancing Translational Sciences [NCATS]
NIH Chemical Genomics Center [NCGC]
U.S. Environmental Protection Agency [EPA]
National Institutes of Environmental Health Sciences [NIEHS]
National Toxicology Program [NTP]
U.S. Food and Drug Administration [FDA]
Transcription factors and their stimulated target gene expression play pivotal roles across many cellular processes including responses to environmental stimuli. Proper regulation of associated pathways is critical to maintain cell health and function. Constitutive activation of transcription factor pathways has been implicated in tumors as it may block cellular functions such as apoptosis and lead to invasion and metastasis. One important transcription factor that stimulates gene expression in response to cytokines, UV radiation, and other stimuli is nuclear factor-kappa B (NFkB). To measure activation of the NFkB pathway, the CellSensor NFkB-bla ME-180 cell line (Life Technologies, Carlsbad, CA) that stably expresses beta-lactamase reporter gene under the regulation of a NF-kB response element was used. This assay allows measurement of the NFkB pathway activity induced by compounds in a ME-180 cell line. This system quantitates NF-kB activity using a FRET-based assay system where beta-lactamase expression disrupts FRET, allowing for fluorescent measurement of activity. This cell line has been used to screen the Tox21 10K compound library and to identify compounds that induce the NFkB pathway activity.
Tox21 Assay Protocol Summary:
NFkB-bla ME-180 cells were dispensed at 2,000 cells/6 uL of assay medium per well into black wall/clear-bottom 1536-well plates using a Multidrop Combi (ThermoFisher Scientific, Waltham, MA) dispenser. After the assay plates were incubated at 37 C and 5% CO2 for an overnight, 23 nL of compounds dissolved in DMSO, positive controls or DMSO only was transferred to the assay plate by a Pintool station (Kalypsys, San Diego, CA). The assay plates were incubated at 37 C and 5% CO2 for 5 hr. One uL of LiveBLAzer B/G FRET substrate (Life Technologies) was added using a Flying Reagent Dispenser (Aurora Discovery, San Diego, CA) and the plates were incubated at room temperature for 1.5 hr. Fluorescence intensity (405 nm excitation, 460 nm and 530 nm emissions) was measured using an Envision plate reader (PerkinElmer, Shelton, CT).
% is set by controls: 0 for no effect and ±100 for the full control effect.

| SMILES | outcome | activation |
| --- | --- | --- |
| CC(=O)OCC(=O)[C@@]1(O)[C@H](OC(C)=O)C[C@H]2[C@@H]3CCC4=CC(=O)C=C[C@]4(C)[C@@]3(F)[C@@H](O)C[C@@]21C | inactive | – |
| Cc1nc(C)nc(N2C[C@@H](C)N(c3ccnc([C@@H](C)O)n3)[C@@H](C)C2)n1 | inactive | – |
| CCC(=O)OCCC(C)CCC=C(C)C (stereo not given) | inactive | – |
| NS(=O)(=O)c1cc2c(cc1Cl)NC(CC1CCCC1)NS2(=O)=O (stereo not given) | inactive | – |
| CCOC(=O)CCc1ccccc1 | inactive | – |
| CCC(C)(CCC(C)C)C(=O)[O-].CCC(C)(CCC(C)C)C(=O)[O-].[Zn+2] (stereo not given) | inactive | – |
| C[C@H]1O[C@H](O[C@H]2[C@H](O)[C@@H](O)[C@@H](O[C@H]3[C@H](O)[C@@H](O)[C@H](O)O[C@@H]3CO)O[C@@H]2CO)[C@H](O)[C@@H](O)[C@@H]1N[C@H]1C=C(CO)[C@@H](O)[C@H](O)[C@H]1O | inactive | – |
| CC(=O)/C=C/c1ccco1 | inactive | – |
| CC(=O)c1ccc(OCC(=O)N2CCCCC2)cc1 | inactive | – |
| c1ccccc1 | inactive | – |
| CCC(C)(C)C1CCC(=O)CC1 | inactive | – |
| CCC1Nc2cc(Cl)c(S(N)(=O)=O)cc2S(=O)(=O)N1 (stereo not given) | inactive | – |
| CCN(CC)C(=O)C1CN2CCc3cc(OC)c(OC)cc3C2CC1OC(C)=O (stereo not given) | inactive | – |
| CCCCCCCCCCCCC | inactive | – |
| C[CH2][Ge]([Cl])([CH2]C)[CH2]C | inactive | – |
| C[C@H](CCC(=O)NCC(=O)O)[C@H]1CC[C@H]2[C@@H]3[C@H](O)C[C@@H]4C[C@H](O)CC[C@]4(C)[C@H]3C[C@H](O)[C@]12C | inactive | – |
| CC(C)(C)NCCO | inactive | – |
| C1CCN2C[C@@H]3C[C@@H](CN4CCCC[C@@H]34)[C@H]2C1 | inactive | – |
| CNC(=O)C(c1ccccc1)c1ccccc1 | inactive | – |
| FC(F)(F)c1ccc(Cl)cc1Cl | inactive | – |

| SMILES | outcome | activation |
| --- | --- | --- |
| C1=C\CC/C=C\CC/1 | inactive | – |
| C[N+](C)(C)CC(O)CCl (stereo not given) | inactive | – |
| CN(C)CCCNCCC#N | inactive | – |
| Cc1ccc2c(c1)c1c3n2CCNC3CCC1 (stereo not given) | inactive | – |
| C/C=C(\C)C(=O)OCC/C=C\CC | inactive | – |
| CCCCCCCCCCCCCCCCCCN(C)C | inactive | – |
| O=C(O)Cc1cccc(-c2cc(CCCCCCc3ccc(O[C@H]4O[C@H](CO)[C@@H](O)[C@H](O)[C@@H]4O)c(-c4cccc(CC(=O)O)c4)c3)ccc2O[C@H]2O[C@H](CO)[C@@H](O)[C@H](O)[C@@H]2O)c1 | – | 0.357% [at 0.628 µM] |
| SCCSCCS | inactive | – |
| C=CCOC(=O)c1ccc(C(=O)OCC=C)c(C(=O)OCC=C)c1 | inactive | – |
| O=C1OC(=O)c2ccccc21 | inactive | – |
| CCCCC/C=C/CC(=O)OC | inactive | – |
| CC(C)(CO)[C@@H](O)C(=O)NCCCO | inactive | – |
| CC(Cl)COP(=O)(OCC(C)Cl)OCC(C)Cl (stereo not given) | inactive | – |
| CCOC(=O)CC(CC(=O)OCC)(OC(C)=O)C(=O)OCC | inactive | – |
| CCC(=O)c1ccc(O)cc1 | inactive | – |
| O=S(=O)(O)SSS(=O)(=O)O | inactive | – |
| CNC(=O)NC | inactive | – |
| NC(=O)NC(=O)Cc1ccccc1 | inactive | – |
| CC(=O)Nc1ncc([N+](=O)[O-])s1 | inactive | – |
| CN[C@@H]1[C@H](O)[C@H](NC)[C@H]2O[C@@]3(O)C(=O)C[C@@H](C)O[C@H]3O[C@@H]2[C@H]1O | inactive | – |

From PubChem BioAssay (Tox21)
